# Where a chain is given by its changes, count along the chain named.
# Experiments:
# Experiment in all cases: PBM; 200 nM protein, PBS
# Conditions in all cases: dsDNA, one strand shown
# SHOX [1] = target: SHOX (Homo sapiens, UniProt O15266 103-189)
# PAX4 [2] = target: T1, PAX4 (Homo sapiens, UniProt O43316 9-242, R200K)
# T1 sequence: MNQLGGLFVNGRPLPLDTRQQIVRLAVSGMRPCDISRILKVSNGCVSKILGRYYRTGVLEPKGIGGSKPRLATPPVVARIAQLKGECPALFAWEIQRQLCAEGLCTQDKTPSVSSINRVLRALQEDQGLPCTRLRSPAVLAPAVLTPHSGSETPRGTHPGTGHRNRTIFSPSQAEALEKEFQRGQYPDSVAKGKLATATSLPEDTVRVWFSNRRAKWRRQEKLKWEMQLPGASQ
# PAX4 [3] = target: T2, PAX4 (Homo sapiens, UniProt O43316 9-242)
# T2 sequence: T1 sequence with K192R
# NKX2-6 = target: T3, NKX2-6 (Homo sapiens, UniProt A6NCS4 118-204, R150C)
# T3 sequence: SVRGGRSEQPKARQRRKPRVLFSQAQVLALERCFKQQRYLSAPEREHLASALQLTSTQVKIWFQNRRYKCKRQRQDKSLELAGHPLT
# PAX4 [4] = target: T4, PAX4 (Homo sapiens, UniProt O43316 9-242, R200Q)
# T4 sequence: T1 sequence with K192Q
# SHOX [5] = target: SHOX (Homo sapiens, UniProt O15266 103-189, R173C)
# SHOX (Homo sapiens, UniProt O15266 103-189, R173C), sequence (O15266 103-189 R173C): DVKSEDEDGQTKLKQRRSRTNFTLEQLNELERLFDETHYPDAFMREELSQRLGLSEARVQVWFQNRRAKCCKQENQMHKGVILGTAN
# PAX4 [6] = target: T5, PAX4 (Homo sapiens, UniProt O43316 9-242, F177V)
# T5 sequence: T1 sequence with F169V, K192R
# PAX4 [7] = target: T6, PAX4 (Homo sapiens, UniProt O43316 9-242, F177Y)
# T6 sequence: T1 sequence with F169Y, K192R
# PAX4 [8] = target: T7, PAX4 (Homo sapiens, UniProt O43316 9-242, R227W)
# T7 sequence: T1 sequence with K192R, R219W
# PITX2 = PITX2 (Homo sapiens, UniProt Q99697 72-157)
# PRRX1 [9] = target: PRRX1 (Homo sapiens, UniProt P54821 80-166, F113S)
# PRRX1 (Homo sapiens, UniProt P54821 80-166, F113S), sequence (P54821 80-166 F113S): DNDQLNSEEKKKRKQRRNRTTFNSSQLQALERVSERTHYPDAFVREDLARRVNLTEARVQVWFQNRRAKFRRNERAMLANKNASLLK
# PRRX1 [10] = target: PRRX1 (Homo sapiens, UniProt P54821 80-166)
# PRRX1 (Homo sapiens, UniProt P54821 80-166), sequence (P54821 80-166): as the sequence (P54821 80-166 F113S) above, with S34F counted along it
# ALX4 [11] = target: ALX4 (Homo sapiens, UniProt Q9H161 200-286)
# ALX4 (Homo sapiens, UniProt Q9H161 200-286), sequence (Q9H161 200-286): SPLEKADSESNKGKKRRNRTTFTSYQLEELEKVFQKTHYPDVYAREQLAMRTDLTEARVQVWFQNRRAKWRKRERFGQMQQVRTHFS
# ALX4 [12] = target: ALX4 (Homo sapiens, UniProt Q9H161 200-286, Q225E)
# ALX4 (Homo sapiens, UniProt Q9H161 200-286, Q225E), sequence (Q9H161 200-286 Q225E): as the sequence (Q9H161 200-286) above, with Q26E counted along it
# ALX1 [13] = target: ALX1 (Homo sapiens, UniProt Q15699 118-204, L144V)
# ALX1 (Homo sapiens, UniProt Q15699 118-204, L144V), sequence (Q15699 118-204 L144V): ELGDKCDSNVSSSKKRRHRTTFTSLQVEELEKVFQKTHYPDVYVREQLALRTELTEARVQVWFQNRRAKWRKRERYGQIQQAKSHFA
# ALX1 [14] = target: ALX1 (Homo sapiens, UniProt Q15699 118-204, L144R)
# ALX1 (Homo sapiens, UniProt Q15699 118-204, L144R), sequence (Q15699 118-204 L144R): as the sequence (Q15699 118-204 L144V) above, with V27R counted along it
# ALX1 [15] = target: ALX1 (Homo sapiens, UniProt Q15699 118-204)
# ALX1 (Homo sapiens, UniProt Q15699 118-204), sequence (Q15699 118-204): as the sequence (Q15699 118-204 L144V) above, with V27L counted along it
# MSX2 [16] = target: MSX2 (Homo sapiens, UniProt P35548 130-214, R199I)
# MSX2 (Homo sapiens, UniProt P35548 130-214, R199I), sequence (P35548 130-214 R199I): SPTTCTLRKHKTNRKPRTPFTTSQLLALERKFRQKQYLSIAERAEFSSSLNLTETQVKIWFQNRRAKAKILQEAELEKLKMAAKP
# MSX2 [17] = target: MSX2 (Homo sapiens, UniProt P35548 130-214)
# MSX2 (Homo sapiens, UniProt P35548 130-214), sequence (P35548 130-214): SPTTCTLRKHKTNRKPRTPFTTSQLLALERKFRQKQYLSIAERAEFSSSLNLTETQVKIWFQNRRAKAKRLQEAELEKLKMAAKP
# MSX2 [18] = target: MSX2 (Homo sapiens, UniProt P35548 130-214, F161Y)
# MSX2 (Homo sapiens, UniProt P35548 130-214, F161Y), sequence (P35548 130-214 F161Y): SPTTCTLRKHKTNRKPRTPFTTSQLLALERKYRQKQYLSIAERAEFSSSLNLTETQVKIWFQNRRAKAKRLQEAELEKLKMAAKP
# ALX3 [19] = target: ALX3 (Homo sapiens, UniProt O95076 139-225, N203Q)
# ALX3 (Homo sapiens, UniProt O95076 139-225, N203Q), sequence (O95076 139-225 N203Q): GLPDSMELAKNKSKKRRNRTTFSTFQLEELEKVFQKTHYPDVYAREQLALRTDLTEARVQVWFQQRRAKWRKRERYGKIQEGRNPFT
# ALX3 [20] = target: ALX3 (Homo sapiens, UniProt O95076 139-225)
# ALX3 (Homo sapiens, UniProt O95076 139-225), sequence (O95076 139-225): as the sequence (O95076 139-225 N203Q) above, with Q65N counted along it
# VAX1 [21] = target: VAX1 (Homo sapiens, UniProt Q5SQQ9 86-172)
# VAX1 (Homo sapiens, UniProt Q5SQQ9 86-172), sequence (Q5SQQ9 86-172): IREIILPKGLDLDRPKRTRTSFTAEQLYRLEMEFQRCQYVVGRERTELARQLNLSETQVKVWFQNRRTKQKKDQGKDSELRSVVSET
# ALX3 [22] = target: ALX3 (Homo sapiens, UniProt O95076 139-225, L168Q)
# ALX3 (Homo sapiens, UniProt O95076 139-225, L168Q), sequence (O95076 139-225 L168Q): as the sequence (O95076 139-225 N203Q) above, with L30Q, Q65N counted along it
# ALX3 [23] = target: ALX3 (Homo sapiens, UniProt O95076 139-225, L168V)
# ALX3 (Homo sapiens, UniProt O95076 139-225, L168V), sequence (O95076 139-225 L168V): as the sequence (O95076 139-225 N203Q) above, with L30V, Q65N counted along it
# VAX1 [24] = target: VAX1 (Homo sapiens, UniProt Q5SQQ9 86-172, T142I)
# VAX1 (Homo sapiens, UniProt Q5SQQ9 86-172, T142I), sequence (Q5SQQ9 86-172 T142I): as the sequence (Q5SQQ9 86-172) above, with T57I counted along it
# ALX3 [25] = target: ALX3 (Homo sapiens, UniProt O95076 139-225, N203S)
# ALX3 (Homo sapiens, UniProt O95076 139-225, N203S), sequence (O95076 139-225 N203S): as the sequence (O95076 139-225 N203Q) above, with Q65S counted along it
# VAX1 [26] = target: VAX1 (Homo sapiens, UniProt Q5SQQ9 86-172, K157R)
# VAX1 (Homo sapiens, UniProt Q5SQQ9 86-172, K157R), sequence (Q5SQQ9 86-172 K157R): as the sequence (Q5SQQ9 86-172) above, with K72R counted along it
# SHOX (Homo sapiens, UniProt O15266 103-189), sequence (O15266 103-189): as the sequence (O15266 103-189 R173C) above, with C71R counted along it
sequence,measurement,setting,value
CACCACCC,binding signal,SHOX [1],"7.17 upbm affinity estimate (log intensity, higher = more binding, comparable within an allelic series)"
same,binding signal,PAX4 [2],"9.48 upbm affinity estimate (log intensity, higher = more binding, comparable within an allelic series)"
same,binding signal,PAX4 [3],"9.49 upbm affinity estimate (log intensity, higher = more binding, comparable within an allelic series)"
same,binding signal,NKX2-6,"9.46 upbm affinity estimate (log intensity, higher = more binding, comparable within an allelic series)"
same,binding signal,PAX4 [4],"9.54 upbm affinity estimate (log intensity, higher = more binding, comparable within an allelic series)"
same,binding signal,SHOX [5],"7.25 upbm affinity estimate (log intensity, higher = more binding, comparable within an allelic series)"
same,binding signal,PAX4 [6],"9.4 upbm affinity estimate (log intensity, higher = more binding, comparable within an allelic series)"
same,binding signal,PAX4 [7],"9.47 upbm affinity estimate (log intensity, higher = more binding, comparable within an allelic series)"
same,binding signal,PAX4 [8],"9.4 upbm affinity estimate (log intensity, higher = more binding, comparable within an allelic series)"
CAGCGCAG,binding signal,SHOX [1],"7.11 upbm affinity estimate (log intensity, higher = more binding, comparable within an allelic series)"
same,binding signal,PAX4 [2],"9.32 upbm affinity estimate (log intensity, higher = more binding, comparable within an allelic series)"
same,binding signal,PAX4 [3],"9.29 upbm affinity estimate (log intensity, higher = more binding, comparable within an allelic series)"
same,binding signal,PAX4 [4],"9.39 upbm affinity estimate (log intensity, higher = more binding, comparable within an allelic series)"
same,binding signal,PITX2,"8.17 upbm affinity estimate (log intensity, higher = more binding, comparable within an allelic series)"
same,binding signal,SHOX [5],"7.22 upbm affinity estimate (log intensity, higher = more binding, comparable within an allelic series)"
same,binding signal,PAX4 [6],"9.38 upbm affinity estimate (log intensity, higher = more binding, comparable within an allelic series)"
same,binding signal,PAX4 [7],"9.36 upbm affinity estimate (log intensity, higher = more binding, comparable within an allelic series)"
same,binding signal,PAX4 [8],"9.48 upbm affinity estimate (log intensity, higher = more binding, comparable within an allelic series)"
CCCGGCAC,binding signal,SHOX [1],"7.01 upbm affinity estimate (log intensity, higher = more binding, comparable within an allelic series)"
same,binding signal,PRRX1 [9],"9.16 upbm affinity estimate (log intensity, higher = more binding, comparable within an allelic series)"
same,binding signal,PITX2,"7.81 upbm affinity estimate (log intensity, higher = more binding, comparable within an allelic series)"
same,binding signal,SHOX [5],"7.19 upbm affinity estimate (log intensity, higher = more binding, comparable within an allelic series)"
same,binding signal,PRRX1 [10],"9.19 upbm affinity estimate (log intensity, higher = more binding, comparable within an allelic series)"
AGCTCCAG,binding signal,SHOX [1],"7.12 upbm affinity estimate (log intensity, higher = more binding, comparable within an allelic series)"
same,binding signal,ALX4 [11],"7.91 upbm affinity estimate (log intensity, higher = more binding, comparable within an allelic series)"
same,binding signal,ALX4 [12],"8.27 upbm affinity estimate (log intensity, higher = more binding, comparable within an allelic series)"
same,binding signal,ALX1 [13],"6.26 upbm affinity estimate (log intensity, higher = more binding, comparable within an allelic series)"
same,binding signal,SHOX [5],"7.22 upbm affinity estimate (log intensity, higher = more binding, comparable within an allelic series)"
same,binding signal,ALX1 [14],"6.27 upbm affinity estimate (log intensity, higher = more binding, comparable within an allelic series)"
same,binding signal,ALX1 [15],"6.1 upbm affinity estimate (log intensity, higher = more binding, comparable within an allelic series)"
ACCGGCTG,binding signal,SHOX [1],"7.1 upbm affinity estimate (log intensity, higher = more binding, comparable within an allelic series)"
same,binding signal,MSX2 [16],"9.47 upbm affinity estimate (log intensity, higher = more binding, comparable within an allelic series)"
same,binding signal,SHOX [5],"7.13 upbm affinity estimate (log intensity, higher = more binding, comparable within an allelic series)"
same,binding signal,MSX2 [17],"9.51 upbm affinity estimate (log intensity, higher = more binding, comparable within an allelic series)"
same,binding signal,MSX2 [18],"9.53 upbm affinity estimate (log intensity, higher = more binding, comparable within an allelic series)"
ACTGGGGG,binding signal,SHOX [1],"7.05 upbm affinity estimate (log intensity, higher = more binding, comparable within an allelic series)"
same,binding signal,PAX4 [2],"8.98 upbm affinity estimate (log intensity, higher = more binding, comparable within an allelic series)"
same,binding signal,PAX4 [3],"9.06 upbm affinity estimate (log intensity, higher = more binding, comparable within an allelic series)"
same,binding signal,MSX2 [16],"9.43 upbm affinity estimate (log intensity, higher = more binding, comparable within an allelic series)"
same,binding signal,ALX1 [13],"6.32 upbm affinity estimate (log intensity, higher = more binding, comparable within an allelic series)"
same,binding signal,PAX4 [4],"9.22 upbm affinity estimate (log intensity, higher = more binding, comparable within an allelic series)"
same,binding signal,PITX2,"7.95 upbm affinity estimate (log intensity, higher = more binding, comparable within an allelic series)"
same,binding signal,SHOX [5],"7.08 upbm affinity estimate (log intensity, higher = more binding, comparable within an allelic series)"
same,binding signal,ALX1 [14],"6.52 upbm affinity estimate (log intensity, higher = more binding, comparable within an allelic series)"
same,binding signal,PAX4 [6],"9.12 upbm affinity estimate (log intensity, higher = more binding, comparable within an allelic series)"
same,binding signal,MSX2 [17],"9.41 upbm affinity estimate (log intensity, higher = more binding, comparable within an allelic series)"
same,binding signal,PAX4 [7],"9.07 upbm affinity estimate (log intensity, higher = more binding, comparable within an allelic series)"
same,binding signal,MSX2 [18],"9.45 upbm affinity estimate (log intensity, higher = more binding, comparable within an allelic series)"
same,binding signal,PAX4 [8],"9.15 upbm affinity estimate (log intensity, higher = more binding, comparable within an allelic series)"
same,binding signal,ALX1 [15],"6.23 upbm affinity estimate (log intensity, higher = more binding, comparable within an allelic series)"
GGGAACCC,binding signal,SHOX [1],"7.2 upbm affinity estimate (log intensity, higher = more binding, comparable within an allelic series)"
same,binding signal,PAX4 [2],"9.42 upbm affinity estimate (log intensity, higher = more binding, comparable within an allelic series)"
same,binding signal,PAX4 [3],"9.42 upbm affinity estimate (log intensity, higher = more binding, comparable within an allelic series)"
same,binding signal,PAX4 [4],"9.62 upbm affinity estimate (log intensity, higher = more binding, comparable within an allelic series)"
same,binding signal,SHOX [5],"7.06 upbm affinity estimate (log intensity, higher = more binding, comparable within an allelic series)"
same,binding signal,PAX4 [6],"9.39 upbm affinity estimate (log intensity, higher = more binding, comparable within an allelic series)"
same,binding signal,PAX4 [7],"9.36 upbm affinity estimate (log intensity, higher = more binding, comparable within an allelic series)"
same,binding signal,PAX4 [8],"9.48 upbm affinity estimate (log intensity, higher = more binding, comparable within an allelic series)"
CCTCGGAG,binding signal,SHOX [1],"7.14 upbm affinity estimate (log intensity, higher = more binding, comparable within an allelic series)"
same,binding signal,SHOX [5],"7.17 upbm affinity estimate (log intensity, higher = more binding, comparable within an allelic series)"
CCCTCCTC,binding signal,SHOX [1],"7.26 upbm affinity estimate (log intensity, higher = more binding, comparable within an allelic series)"
same,binding signal,SHOX [5],"7.13 upbm affinity estimate (log intensity, higher = more binding, comparable within an allelic series)"
CGAGCGCA,binding signal,SHOX [1],"7.22 upbm affinity estimate (log intensity, higher = more binding, comparable within an allelic series)"
same,binding signal,SHOX [5],"7.31 upbm affinity estimate (log intensity, higher = more binding, comparable within an allelic series)"
CAGCCGCG,binding signal,SHOX [1],"7.08 upbm affinity estimate (log intensity, higher = more binding, comparable within an allelic series)"
same,binding signal,ALX1 [13],"6.48 upbm affinity estimate (log intensity, higher = more binding, comparable within an allelic series)"
same,binding signal,ALX3 [19],"7.74 upbm affinity estimate (log intensity, higher = more binding, comparable within an allelic series)"
same,binding signal,SHOX [5],"7.07 upbm affinity estimate (log intensity, higher = more binding, comparable within an allelic series)"
same,binding signal,ALX1 [14],"6.44 upbm affinity estimate (log intensity, higher = more binding, comparable within an allelic series)"
same,binding signal,ALX3 [20],"7.7 upbm affinity estimate (log intensity, higher = more binding, comparable within an allelic series)"
same,binding signal,VAX1 [21],"7 upbm affinity estimate (log intensity, higher = more binding, comparable within an allelic series)"
same,binding signal,ALX3 [22],"7.68 upbm affinity estimate (log intensity, higher = more binding, comparable within an allelic series)"
same,binding signal,ALX3 [23],"7.67 upbm affinity estimate (log intensity, higher = more binding, comparable within an allelic series)"
same,binding signal,VAX1 [24],"7.24 upbm affinity estimate (log intensity, higher = more binding, comparable within an allelic series)"
same,binding signal,ALX1 [15],"6.47 upbm affinity estimate (log intensity, higher = more binding, comparable within an allelic series)"
same,binding signal,ALX3 [25],"7.74 upbm affinity estimate (log intensity, higher = more binding, comparable within an allelic series)"
same,binding signal,VAX1 [26],"7.13 upbm affinity estimate (log intensity, higher = more binding, comparable within an allelic series)"
AGGTCCCC,binding signal,SHOX [1],"7.19 upbm affinity estimate (log intensity, higher = more binding, comparable within an allelic series)"
same,binding signal,SHOX [5],"7.17 upbm affinity estimate (log intensity, higher = more binding, comparable within an allelic series)"
GCCTATTA,binding signal,SHOX [1],"10.8 upbm affinity estimate (log intensity, higher = more binding, comparable within an allelic series)"
same,binding signal,SHOX [5],"8.45 upbm affinity estimate (log intensity, higher = more binding, comparable within an allelic series)"
